Source: PubChem
Sampled rows, rich in hits. Any-hit rate of the full collection: about 5.9%.
AHR activator: activators of human aryl hydrocarbon receptor; actives 2.5% (n = 320,000); activation, % at 5 µM; P35869; AHR-responsive luciferase reporter cells, luminescence; in the data active means activation above about 47%;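 further: 0% = vehicle wells and 100% = reference agonist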
Target sequence (P35869 whole entry, looked up): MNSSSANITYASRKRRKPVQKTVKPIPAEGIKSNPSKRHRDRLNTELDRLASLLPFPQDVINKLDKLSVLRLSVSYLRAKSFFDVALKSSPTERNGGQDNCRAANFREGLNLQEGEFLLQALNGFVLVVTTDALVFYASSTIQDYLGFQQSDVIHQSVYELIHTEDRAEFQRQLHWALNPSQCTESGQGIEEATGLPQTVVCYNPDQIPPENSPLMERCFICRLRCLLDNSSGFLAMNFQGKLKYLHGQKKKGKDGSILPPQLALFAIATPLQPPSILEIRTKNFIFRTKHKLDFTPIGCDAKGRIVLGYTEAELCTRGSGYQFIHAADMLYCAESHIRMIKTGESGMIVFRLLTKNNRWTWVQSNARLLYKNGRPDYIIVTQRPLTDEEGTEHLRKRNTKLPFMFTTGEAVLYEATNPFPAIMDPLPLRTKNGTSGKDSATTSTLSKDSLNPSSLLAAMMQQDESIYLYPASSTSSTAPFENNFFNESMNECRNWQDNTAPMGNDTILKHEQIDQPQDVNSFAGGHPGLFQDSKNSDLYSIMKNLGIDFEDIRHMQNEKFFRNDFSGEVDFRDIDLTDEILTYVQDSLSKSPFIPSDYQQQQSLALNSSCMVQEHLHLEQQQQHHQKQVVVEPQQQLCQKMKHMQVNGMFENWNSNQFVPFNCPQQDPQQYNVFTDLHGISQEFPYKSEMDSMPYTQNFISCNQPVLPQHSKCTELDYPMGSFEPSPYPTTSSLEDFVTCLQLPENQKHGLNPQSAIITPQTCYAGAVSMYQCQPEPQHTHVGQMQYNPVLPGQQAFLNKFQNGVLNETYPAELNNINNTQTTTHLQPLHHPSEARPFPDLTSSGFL
HSF1 activator: increases HSF-1 driven luciferase reporter signal; NIH3T3-HGL HSF-1 luciferase reporter, MG132, 8 h; 100% = twice DMSO control signal; activation, % at 9 µM; actives 1.7% (n = 300,000);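 active means mean replicate activation of at least 50% with a set share of replicates each reaching 50%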;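 further: 0% = median of the neutral control wells and 100% = twice that signal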
DAX1 inh: inhibits human nuclear receptor DAX1; P51843; HEK293 Gal4-DAX1 luciferase reporter, luminescence; inhibition, % at 6.75 µM; actives 0.99% (n = 340,000); AID 504766;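 active means inhibition above the mean over all tested compounds plus 3 SD, cut at about 4.2% in these data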;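 further: 0% = DAX1-transfected cells with DMSO and 100% = empty-vector control cells with DMSO; inhibition shows as a rise in luminescence from relieved DAX1 repression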
FXN GAA850 act: activators of GAA850 frataxin (FXN) promoter. HEK293 lucGAA850 FXN promoter luciferase reporter, 24 h; percent of 10 µM SAHA response. AID 540364. actives 0.56% (n = 360,000). activation, % at 6 µM;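 active means activation above the average of all compounds screened plus 3 SD, cutoff fixed separately per campaign, cut at about 7.5% in these data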;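 further: 0% = DMSO wells and 100% = 10 µM SAHA wells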
HSF1 inh: HSF1 inhibition; actives 0.77% (n = 300,000); activity change, negative = inhibition, % at 7.5 µM (by protocol); NIH3T3-HGL HSE-luciferase, MG132-induced, luminescence 8 h; hits give low values;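 active means more than half of replicate wells show activity change below -50%, luminescence cut by over half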;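 further: luciferase reports HSF-1 transcriptional activity via heat shock element; 0% = median of DMSO wells and -100% = zero luminescence signal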
HSP90 refold inh: blocks HSP90-mediated luciferase refolding in reticulocyte lysate. Rabbit reticulocyte lysate, luciferase refolding luminescence, 3 h. inhibition, % at 5.6 µM. actives 0.91% (n = 290,000);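 active means inhibition above the screen-wide mean plus 3 SD, computed separately per campaign, cut at about 16% in these data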;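 further: 0% = DMSO wells and 100% = 60 µM geldanamycin wells; inhibitors lower the luminescence because luciferase stays unfolded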
The depositor's hits bear a star; . = no result given.

SMILES	AHR activator	HSF1 activator	DAX1 inh	FXN GAA850 act	HSF1 inh	HSP90 refold inh
COCCOC(=O)c1[nH]c2c(c1C)C(=O)CC(c1ccco1)C2 (stereo not given)	56*	-11	-1	-1	-11	-3
COc1cc(NC(=O)c2cc3c(C)nc4ccccc4c3o2)cc(OC)c1OC	12	-52	-1	-7	-51*	0
Cc1ccc(S(=O)(=O)Nc2nnc(CC(C)(C)C)s2)cc1	0	3	0	1	2	4
Cc1ccc(C(=O)N2CCN(S(=O)(=O)c3ccc(Br)cc3)CC2)o1	0	12	-1	0	0	-1
CCc1ccc(C2=NNC(=Nc3cccc(S(=O)(=O)N(C)C)c3)SC2)cc1	18	-78	-3	-6	-77*	-1
CNC(=S)N/N=C/c1cc(C)n(-c2ccc(Cl)c(Cl)c2)c1C	4	19	0	1	7	1
COc1cc2c(cc1OC)-c1c(OC)c(OC)cc3ccnc(c13)C2=O	48*	-16	-3	0	-7	2
CCCC(=O)NC1=C(Cl)C(=O)c2ccccc2C1=O	.	91*	-4	-6	91*	.
CC(C)C(NC(=O)CN1C(=O)c2ccccc2S1(=O)=O)C(C)C	0	10	5.0*	1	0	2
CCOc1cc(C(=O)NCCCn2ccnc2)cc(OCC)c1OCC	50*	16	1	0	4	-2
Nn1c(-c2ccc(F)cc2)nc2ccccc2c1=O	4	-22	1	-2	-3	1
COC(=O)[C@]1(Cc2ccccc2)N[C@H](CN(C)C(=O)Nc2ccc(C(F)(F)F)cc2)[C@@H]2C(=O)N(Cc3ccccc3)C(=O)[C@@H]21	1	.	0	-2	.	.
CN(C)CCCN1C(=O)c2cc3ccccc3cc2C1=O	-2	-9	0	2	-3	6
O=c1cc(-c2cccc(F)c2)[nH]c2ccccc12	61*	-17	0	1	-15	3
O=C(O)c1cccc(S(=O)(=O)Nc2ccc(OCc3ccccc3)cc2)c1	-4	-4	-1	4	2	-4
CC(C)(C)N1C(=O)[C@H]2[C@@H](c3ccc(Br)cc3)N3C(=O)N(c4cccc(F)c4)C(=O)[C@@]3(Cc3ccccc3)[C@H]2C1=O	3	-4	0	6	5	.
CCOC(=O)CN1CC23C=CC(O2)C(C(=O)NC2CCCC2)C3C1=O (stereo not given)	0	-17	-1	-1	-6	-3
Cc1ccc(C(=O)COC(=O)c2ccc(O)cc2)cc1	2	122*	2	6	58	-4
CC1CN(C(=O)/C(=C/c2ccco2)NC(=O)c2ccccc2)CC(C)O1 (stereo not given)	1	-16	-1	1	-6	0
CN(C)S(=O)(=O)c1ccc(NC(=O)C2COc3ccccc3O2)cc1 (stereo not given)	7	-5	4.5*	2	2	-1
CCOC(=O)c1c(C)[nH]c(C(=O)COC(=O)C2CC2)c1C	.	.	0	5	.	.
CCCC[C@@H]1C[C@H]1[C@@H](NC(=O)c1ccco1)c1ccc(Cl)cc1	2	-84	1	0	-82*	-1
COc1cc(NC(=O)c2ccc(F)cc2)c(OC)cc1NC(=O)CN1CCCCC1	40	37	0	2	20	-3
O=C(NC12CC3CC(CC(C3)C1)C2)c1ccc(-c2cccc(Cl)c2)o1	1	-36	2	-4	-21	17*
Cn1cnnc1Sc1ccc(C(=O)NCCC(c2ccccc2)c2ccccc2)cc1[N+](=O)[O-]	-3	-14	4.3*	-1	1	1
SMILES	AHR activator	HSF1 activator	DAX1 inh	FXN GAA850 act	HSF1 inh	HSP90 refold inh
Nc1nc(NCCCN2CCOCC2)nc(Nc2cccc(Cl)c2)c1[N+](=O)[O-]	8	2	0	0	3	-5
C/C(CC(=O)Nc1cccc(Cl)c1C)=N\NC(=O)Cc1csc(N)n1	8	9	-1	2	0	0
c1cnc2cc(-c3ccsc3)ncc2c1	-8	.	2	3	.	.
Cc1c(Cl)cccc1Nc1nc(NCCO)c2ccccc2n1	57*	13	2	0	0	-6
C(/C=C/c1ccccn1)=C\c1ccccc1	6	61*	5.0*	3	22	.
CCCCNC(=O)C1(C)CCN1C(=O)c1sccc1C (stereo not given)	.	.	.	-1	.	.
